Source: PubChem BioAssay AID1159580 (chemical genetic matrix, 2015)
“And” between values parts separate entries of the source, which are not always exact repeats. Identical values can stand only once. The whole screen tested about 5,500 compounds, of which about 2,000 (36%) were called active. Inconclusive results (about 18%) are left out. Rule as the data show it: active = normalized growth mostly below about 0.91 (no sharp cut-off); inconclusive = no clear call, values can overlap the other calls; inactive = mostly above about 0.92. This is one part of the list.

Assay: chemical genetic growth profiling, strain panel (AID 1159580);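 also: tested at 20 µM; growth read once vehicle control cultures reached saturation at 30 °C; 1 = growth at the plate median or of vehicle wells; lower values mean less growth of the strain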
Details: S. cerevisiae deletion strains, growth OD

Measured: normalized growth

COc1cc2c(cc1O)CC1c3c(cc(O)c(OC)c3-2)CCN1C (centres undefined)
inactive: locus YAL021C, strain ccr4, stronger effect = lower value 1.02 | locus YAL026C, strain drs2, stronger effect = lower value 1.03 | locus YAL030W, strain snc1, stronger effect = lower value 1.01 | locus YBL061C, strain skt5, stronger effect = lower value 1.02 | locus YBR009C, strain hhf1, stronger effect = lower value 1.03 | locus YBR021W, strain FUR4, stronger effect = lower value 0.993 | locus YBR023C, strain chs3, stronger effect = lower value 1.02 | locus YBR171W, strain sec66, stronger effect = lower value 1.01 | locus YBR229C, strain ROT2, stronger effect = lower value 0.999 | locus YBR231C, strain swc5, stronger effect = lower value 1.01 | locus YBR279W, strain paf1, stronger effect = lower value 1.01 | locus YCL011C, strain gbp2, stronger effect = lower value 1.02 | locus YCL016C, strain dcc1, stronger effect = lower value 1 | locus YCL029C, strain bik1, stronger effect = lower value 0.994 | locus YCL061C, strain MRC1, stronger effect = lower value 1.01 | locus YCL069W, strain vba3, stronger effect = lower value 1.01 | locus YCR088W, strain abp1, stronger effect = lower value 1.01 | locus YDL005C, strain med2, stronger effect = lower value 1.03 | locus YDL035C, strain GPR1, stronger effect = lower value 1 | locus YDL040C, strain nat1, stronger effect = lower value 1.01 | locus YDL074C, strain BRE1, stronger effect = lower value 1 | locus YDL101C, strain DUN1, stronger effect = lower value 0.996 | locus YDL185W, strain tfp1, stronger effect = lower value 0.991 | locus YDL192W, strain arf1, stronger effect = lower value 0.996 | locus YDR001C, strain nth1, stronger effect = lower value 1.01 | locus YDR069C, strain doa4, stronger effect = lower value 1.04 | locus YDR101C, strain arx1, stronger effect = lower value 0.98 | locus YDR137W, strain rgp1, stronger effect = lower value 1.04 | locus YDR159W, strain sac3, stronger effect = lower value 1.04 | locus YDR162C, strain NBP2, stronger effect = lower value 1 | locus YDR195W, strain ref2 0.999 | locus YDR297W, strain sur2, stronger effect = lower value 1.01 | locus YDR318W, strain mcm21, stronger effect = lower value 1 | locus YDR334W, strain swr1, stronger effect = lower value 1.01 | locus YDR335W, strain msn5, stronger effect = lower value 1.01 | locus YDR388W, stronger effect = lower value 0.996 | locus YDR392W, strain spt3, stronger effect = lower value 0.95 | locus YDR502C, strain sam2, stronger effect = lower value 0.993 | locus YEL003W, strain gim4, stronger effect = lower value 1.02 | locus YEL037C, strain rad23, stronger effect = lower value 1.01 | locus YEL061C, strain CIN8 (second series), stronger effect = lower value 1.01 | locus YEL061C, strain CIN8, stronger effect = lower value 0.998 | locus YER015W, strain faa2, stronger effect = lower value 1.01 | locus YER016W, strain bim1, stronger effect = lower value 1.02 | locus YER110C, stronger effect = lower value 0.997 | locus YER111C, strain swi4, stronger effect = lower value 1.01 | locus YER155C, strain BEM2 (second series), stronger effect = lower value 1.03 | locus YER155C, strain BEM2, stronger effect = lower value 1 | locus YER167W, strain BCK2, stronger effect = lower value 1 | locus YFR010W, strain ubp6, stronger effect = lower value 1.02 | locus YGL078C, strain dbp3, stronger effect = lower value 0.997 | locus YGL086W, strain mad1, stronger effect = lower value 0.978 | locus YGL167C, strain pmr1, stronger effect = lower value 1 | locus YGL173C, strain kem1, stronger effect = lower value 1.02 | locus YGL227W, strain vid30, stronger effect = lower value 1.02 | locus YGL240W, strain doc1, stronger effect = lower value 1.01 | locus YGL248W, strain PDE1, stronger effect = lower value 1.01 | locus YGL253W, strain hxk2, stronger effect = lower value 1 | locus YGR135W, strain pre9, stronger effect = lower value 0.986 | locus YGR252W, strain gcn5, stronger effect = lower value 0.917 | locus YHR013C, strain ard1, stronger effect = lower value 1 | locus YHR027C, strain rpn1, stronger effect = lower value 1.02 | locus YHR030C, strain SLT2, stronger effect = lower value 1.01 and 0.986 | locus YHR079C, strain IRE1 (second series), stronger effect = lower value 0.993 | locus YHR079C, strain IRE1, stronger effect = lower value 1.01 | locus YHR094C, strain hxt1, stronger effect = lower value 1 | locus YHR129C, strain ARP1, stronger effect = lower value 0.994 | locus YHR142W, strain chs7, stronger effect = lower value 0.996 | locus YHR200W, strain rpn10, stronger effect = lower value 0.988 | locus YIL066C, strain RNR3, stronger effect = lower value 1.01 | locus YIL073C, strain SPO22, stronger effect = lower value 1.03 | locus YIL125W, strain kgd1, stronger effect = lower value 0.986 | locus YIR030C, strain dcg1, stronger effect = lower value 0.992 | locus YJL092W, strain hpr5, stronger effect = lower value 1.01 | locus YJL095W, strain BCK1 (second series), stronger effect = lower value 0.988 | locus YJL095W, strain BCK1, stronger effect = lower value 1.01 and 0.996 | locus YJL115W, strain asf1, stronger effect = lower value 1.02 | locus YJL129C, strain trk1, stronger effect = lower value 1.02 | locus YJL134W, strain LCB3, stronger effect = lower value 1.01 | locus YJL154C, strain vps35, stronger effect = lower value 1.01 | locus YJL164C, strain tpk1, stronger effect = lower value 1.01 | locus YJL166W, strain qcr8, stronger effect = lower value 1.01 | locus YJL168C, strain set2, stronger effect = lower value 0.988 | locus YJL187C, strain SWE1 (second series), stronger effect = lower value 0.998 | locus YJL187C, strain SWE1, stronger effect = lower value 1 | locus YJR043C, strain POL32, stronger effect = lower value 0.987 | locus YJR066W, strain TOR1, stronger effect = lower value 0.946 | locus YJR075W, strain HOC1, stronger effect = lower value 1.01 | locus YKL009W, strain mrt4, stronger effect = lower value 1 | locus YKL068W, stronger effect = lower value 1.01 | locus YKL085W, strain MDH1 (second series), stronger effect = lower value 0.994 | locus YKL085W, strain MDH1, stronger effect = lower value 0.994 | locus YKL160W, strain elf1, stronger effect = lower value 1.01 | locus YKR001C, strain vps1, stronger effect = lower value 1.01 | locus YKR026C, strain gcn3, stronger effect = lower value 0.983 | locus YKR091W, strain srl3, stronger effect = lower value 1.01 | locus YLL001W, strain dnm1, stronger effect = lower value 1 | locus YLL026W, stronger effect = lower value 1.02 | locus YLL041C, strain sdh2, stronger effect = lower value 1.01 | locus YLR027C, strain aat2, stronger effect = lower value 1.01 | locus YLR039C, strain RIC1, stronger effect = lower value 1.01 | locus YLR058C, strain SHM2, stronger effect = lower value 1.01 | locus YLR102C, strain apc9, stronger effect = lower value 0.998 | locus YLR113W, strain HOG1, stronger effect = lower value 0.994 | locus YLR221C, strain rsa3, stronger effect = lower value 1.01 | locus YLR258W, strain gsy2, stronger effect = lower value 1.02 | locus YLR262C, strain YPT6 (second series), stronger effect = lower value 1.03 | locus YLR262C, strain YPT6, stronger effect = lower value 1.01 | locus YLR268W, strain sec22, stronger effect = lower value 0.976 | locus YLR320W, strain mms22, stronger effect = lower value 1.02 | locus YLR330W, strain CHS5, stronger effect = lower value 1.01 | locus YLR342W, strain FKS1 (second series), stronger effect = lower value 0.998 | locus YLR342W, strain FKS1, stronger effect = lower value 1 | locus YLR357W, strain rsc2, stronger effect = lower value 1.04 | locus YLR370C, strain arc18, stronger effect = lower value 1.03 | locus YLR371W, strain rom2, stronger effect = lower value 0.996 | locus YLR384C, strain iki3, stronger effect = lower value 1.02 | locus YLR418C, strain cdc73, stronger effect = lower value 0.98 | locus YML016C, strain PPZ1, stronger effect = lower value 1 | locus YML032C, strain rad52, stronger effect = lower value 1 | locus YML120C, strain ndi1, stronger effect = lower value 1.01 | locus YML124C, strain tub3, stronger effect = lower value 0.992 | locus YMR058W, strain fet3, stronger effect = lower value 1.01 | locus YMR078C, strain ctf18, stronger effect = lower value 1 | locus YMR125W, strain sto1, stronger effect = lower value 1.03 | locus YMR129W, stronger effect = lower value 1.03 | locus YMR205C, strain PFK2, stronger effect = lower value 1.05 | locus YMR223W, strain ubp8, stronger effect = lower value 0.986 | locus YMR231W, strain pep5, stronger effect = lower value 1.01 | locus YMR263W, strain SAP30, stronger effect = lower value 1 | locus YMR307W, strain GAS1, stronger effect = lower value 0.997 | locus YNL067W, strain RPL9B, stronger effect = lower value 0.998 | locus YNL071W, strain lat1, stronger effect = lower value 1.02 | locus YNL183C, strain NPR1, stronger effect = lower value 0.951 | locus YNL209W, strain ssb2, stronger effect = lower value 1.01 | locus YNL233W, strain BNI4, stronger effect = lower value 0.992 | locus YNL248C, strain rpa49, stronger effect = lower value 1 | locus YNL250W, strain rad50, stronger effect = lower value 1 | locus YNL271C, strain bni1, stronger effect = lower value 0.992 | locus YNL298W, strain CLA4, stronger effect = lower value 0.995 | locus YNL307C, strain MCK1, stronger effect = lower value 0.994 | locus YNL322C, strain KRE1 (second series), stronger effect = lower value 1.01 | locus YNL322C, strain KRE1, stronger effect = lower value 1 | locus YNR049C, strain mso1, stronger effect = lower value 1.01 | locus YNR052C, strain pop2, stronger effect = lower value 1.01 | locus YOL012C, strain htz1 0.764 | locus YOL147C, strain pex11, stronger effect = lower value 0.998 | locus YOR001W, strain rrp6, stronger effect = lower value 1.01 | locus YOR061W, strain CKA2, stronger effect = lower value 1.01 | locus YOR069W, strain VPS5, stronger effect = lower value 1 | locus YOR070C, strain gyp1, stronger effect = lower value 1.02 | locus YOR080W, strain dia2, stronger effect = lower value 1.01 | locus YOR083W, strain WHI5, stronger effect = lower value 0.997 | locus YOR106W, strain vam3, stronger effect = lower value 1.03 | locus YOR136W, strain idh2, stronger effect = lower value 0.99 | locus YOR144C, strain elg1, stronger effect = lower value 0.993 | locus YOR184W, strain ser1, stronger effect = lower value 0.992 | locus YOR231W, strain MKK1, stronger effect = lower value 1 | locus YOR265W, strain rbl2, stronger effect = lower value 1 | locus YOR270C, strain vph1, stronger effect = lower value 1.06 | locus YOR290C, strain snf2, stronger effect = lower value 0.999 | locus YOR316C, strain cot1, stronger effect = lower value 1 | locus YPL051W, strain arl3, stronger effect = lower value 0.994 | locus YPL055C, strain LGE1, stronger effect = lower value 0.988 | locus YPL078C, strain atp4, stronger effect = lower value 1.01 | locus YPL106C, strain sse1, stronger effect = lower value 1.04 | locus YPL240C, strain hsp82, stronger effect = lower value 1.01 | locus YPL241C, strain CIN2, stronger effect = lower value 1 | locus YPL256C, strain CLN2, stronger effect = lower value 0.961 | locus YPR119W, strain clb2, stronger effect = lower value 0.998 | locus YPR141C, strain kar3, stronger effect = lower value 0.985 | locus YPR163C, strain tif3, stronger effect = lower value 0.996 | locus YPR167C, strain met16, stronger effect = lower value 1 | strain wtn01, stronger effect = lower value 0.97
